Test results reported in the supplement of paper PMC12340641.
Counter-ions that a name gives are not always drawn.

Experiments:
[1] = molecular target: IKZF1 (dCK*-IKZF1 fusion in HEK293FT) (UniProt Q13422); assay: inhibition of IKZF1 HTRF signal (DMSO = 0%, pomalidomide 10 uM = 100%); higher = lower IKZF1 protein level; settings: compound concentration: 5 uM, overnight (~20 h)
In short: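 For percent inhibition of IKZF1 signal, each plate was normalised to vehicle and to a reference degrader. Cells were HEK293FT stably expressing an IKZF1 fusion, plated at 2000/well in 384-well format and treated overnight at 37 °C with 5 μM compound, one well each. Lysates were probed overnight with a commercial HTRF total-IKZF1 antibody kit, with the 665/620 nm ratio background-subtracted and vehicle and degrader fixed at 0% and 100%.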

HEK293FT dCK*-only = assay: relative growth in counter assay (no AraC = 100%, AraC + DMSO = 0%); higher = more growth rescue independent of IKZF1; settings: compound concentration: 5 uM; AraC concentration: 0.3 uM; overnight pretreatment + 4 days AraC
In short: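 HEK293FT cells carrying only an engineered kinase construct were plated at 300 per well (384-well) and given 5 μM compound 2 h later. Following overnight at 37 °C, a nucleoside suicide substrate (0.3 μM) plus medium was added for 4 days. Hoechst 33342-stained nuclei were imaged and counted on day 5, with 100% assigned to wells without suicide substrate and 0% to substrate plus vehicle on each plate.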

HEK293FT dCK*-IKZF1 = assay: relative growth recovery (pomalidomide 10 uM = 100%, DMSO = 0%); higher = more growth rescue (IKZF1 fusion degradation); settings: compound concentration: 5 uM; AraC concentration: 0.3 uM; overnight pretreatment + 4 days AraC
In short: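 Means of duplicates from different days are given for growth recovery, normalised per plate against a reference degrader and vehicle. The reference degrader set the 100% level and vehicle the 0% level. HEK293FT cells stably expressing a deoxycytidine kinase–IKZF1 fusion (300/well, 384-well) received 5 μM compound 2 h after seeding and, after overnight at 37 °C, 0.3 μM of a nucleoside suicide substrate plus medium for 4 days. Nuclei stained with Hoechst 33342 were then counted by whole-well imaging on day 5.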

Sequence of IKZF1 (dCK*-IKZF1 fusion in HEK293FT) (Q13422 whole entry, looked up, the tested form may be a part): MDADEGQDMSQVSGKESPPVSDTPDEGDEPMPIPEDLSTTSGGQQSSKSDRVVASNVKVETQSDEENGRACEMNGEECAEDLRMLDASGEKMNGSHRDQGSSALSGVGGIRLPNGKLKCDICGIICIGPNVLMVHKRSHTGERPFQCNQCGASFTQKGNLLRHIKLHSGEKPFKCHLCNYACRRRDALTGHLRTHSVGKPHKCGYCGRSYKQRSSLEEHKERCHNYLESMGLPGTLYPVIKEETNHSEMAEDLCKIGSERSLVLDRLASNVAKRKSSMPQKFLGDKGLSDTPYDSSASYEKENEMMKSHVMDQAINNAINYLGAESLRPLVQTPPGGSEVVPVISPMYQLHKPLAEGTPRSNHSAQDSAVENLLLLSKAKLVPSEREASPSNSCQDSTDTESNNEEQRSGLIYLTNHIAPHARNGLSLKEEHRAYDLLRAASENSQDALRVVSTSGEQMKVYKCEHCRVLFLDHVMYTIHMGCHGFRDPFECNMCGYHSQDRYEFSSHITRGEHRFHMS

| Structure (SMILES) | inhibition of IKZF1 HTRF signal [1] [%] | relative growth in counter assay (HEK293FT dCK*-only) [%] | relative growth recovery (HEK293FT dCK*-IKZF1) [%] |
| --- | --- | --- | --- |
| NC(=O)NC(=O)Cc1ccccc1 | -29.1 | 4.08 | -2.01 |
| COc1ccc(C2CC(c3c(O)cc(C)oc3=O)=NCCS2)c(OC)c1 (stereo unspecified) | -11 | -32.5 | -10.9 |
| COc1cc([C@@H]2c3cc4c(cc3[C@@H](O[C@@H]3O[C@@H]5COC(c6cccs6)O[C@H]5[C@H](O)[C@H]3O)[C@H]3COC(=O)C23)OCO4)cc(OC)c1O (stereo partly specified) [Teniposide] | -45.1 | -34.3 | -12.5 |
| CNCCC(Oc1ccc(C(F)(F)F)cc1)c1ccccc1 (stereo unspecified) | -36.8 | 6.85 | 0.235 |
| NS(=O)(=O)Cc1noc2ccccc12 [zonisamide] | -28.2 | 2.4 | -2.26 |
| CC(C)c1ccc(-c2cc(=O)c3ccccc3o2)cc1 | -25.6 | -5.2 | 0.225 |
| CCCCCCc1ccc(O)cc1O | -30.8 | 4.87 | 2.99 |
| COc1cc([C@@H]2c3cc4c(cc3[C@@H](O[C@@H]3O[C@@H]5CO[C@@H](C)O[C@H]5[C@H](O)[C@H]3O)[C@H]3COC(=O)[C@H]23)OCO4)cc(OC)c1OP(=O)(O)O [Etoposide phosphate] | -12.6 | -33.9 | -13 |
| Clc1ccc(C(Cn2ccnc2)OCc2ccc(Sc3ccccc3)cc2)c(Cl)c1 (stereo unspecified) [Fenticonazole nitrate] | -51.2 | -4.73 | 0.87 |
| CC(=O)[C@]1(O)Cc2c(O)c3c(c(O)c2[C@@H](O[C@H]2C[C@H](N)[C@H](O)[C@H](C)O2)C1)C(=O)c1ccccc1C3=O [Idarubicin HCl] | 11.7 | -34.2 | -13 |
| C=CCNc1c(O)cc2c(O)c1C[C@@H](C)C[C@H](OC)[C@H](O)[C@@H](C)/C=C(\C)[C@H](OC(N)=O)[C@@H](OC)/C=C\C=C(/C)C(=O)N2 [Retaspimycin (Hydrochloride)] | -31 | -34.5 | -10.9 |
| CN(C)CCCN1c2ccccc2Sc2ccccc21 | -35.6 | 5.27 | -2.24 |
| Oc1c(I)cc(Cl)c2cccnc12 | -2.15 | -3.3 | -3.28 |
| CC(=O)Oc1ccccc1C(=O)Nc1ncc([N+](=O)[O-])s1 [Nitazoxanide] | 18.8 | -4.25 | 1.91 |
| Cn1c(=O)n(-c2ccc(C(C)(C)C#N)cc2)c2c3cc(-c4cnc5ccccc5c4)ccc3ncc21 [Dactolisib (BEZ235, NVP-BEZ235)] | 46.7 | -20.5 | -7.88 |
| O=C(OC)C1=C(C)NC(C)=C(C(OCCCN3CCC(C4=CC=CC=C4)(C5=CC=CC=C5)CC3)=O)[C@H]1[C@]2=CC=CC([N+]([O-])=O)=C2 [niguldipine-(S)-(+)] | -12 | -29.9 | -10.5 |
| CCCNC(=O)NS(=O)(=O)c1ccc(Cl)cc1 | -35.8 | -2.41 | 1.51 |
